An excerpt weighted towards active compounds, which were near 4.1% of everything screened.
BoNT F protease – inhibitors of Botulinum neurotoxin F light chain protease; Multiplex microsphere protease cleavage assay, flow cytometry; inhibition, % at 10 µM; 360,000 compounds, 0.22% hits; AID 588497; in the data active = inhibition above about 35%, passing the limit was not always enough; also: plate controls were buffer without enzyme for full effect and enzyme alone for no effect
BoNT-A LC inh2 – BoNT A light chain protease inhibition; multiplex microsphere protease substrate cleavage, flow cytometry; 360,000 compounds, 0.17% hits; AID 588499; inhibition, % at 10 µM; also: plate controls were buffer without enzyme for full effect and enzyme alone for no effect
MazF activator – activators of E. coli MazEF toxin-antitoxin RNase. FAM/BHQ RNA-DNA oligo cleavage fluorescence, 5 h. activation, % at 20 µM. 350,000 compounds, 0.32% hits; in the data active = activation above about 50%
Target sequence (P0AE70 whole entry, looked up): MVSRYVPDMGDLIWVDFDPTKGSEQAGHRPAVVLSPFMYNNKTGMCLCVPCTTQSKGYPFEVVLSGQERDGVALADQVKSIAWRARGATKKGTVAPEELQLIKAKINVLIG
DUSP3 inh – DUSP3 (human) phosphatase inhibition; P51452; recombinant VHR phosphatase, pNPP absorbance; inhibition, % at 13.3 µM; 290,000 compounds, 0.52% hits; in the data active = inhibition above about 50%
Target sequence (P51452 whole entry, looked up): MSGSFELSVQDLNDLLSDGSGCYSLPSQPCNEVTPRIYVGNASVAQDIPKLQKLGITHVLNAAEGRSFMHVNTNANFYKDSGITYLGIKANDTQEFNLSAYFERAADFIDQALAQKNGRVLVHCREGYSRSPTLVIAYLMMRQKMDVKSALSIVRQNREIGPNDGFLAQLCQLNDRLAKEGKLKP
Bead autofluor – compound fluorescence in toxin protease inhibitor counterscreen; compound autofluorescence counterscreen, microsphere flow cytometry; active compounds read high; fluorescence intensity (concentration not given with the values); 360,000 compounds, 3.1% hits; in the data active = fluorescence intensity above about 16000
Anthrax LF prot – inhibitors of Bacillus anthracis lethal factor protease; P15917; multiplex microsphere protease cleavage assay, LF; inhibition, % at 10 µM; 360,000 compounds, 0.12% hits; AID 588501; also: plate controls were buffer without enzyme for full effect and enzyme alone for no effect
* = called active by the depositor; ? = inconclusive; · = not tested or not shown. Rule as the data show it, unless noted: active = inhibition above about 30%; inconclusive = no clear call, values can overlap the other calls; inactive = below that.

SMILES	BoNT F protease	BoNT-A LC inh2	MazF activator	DUSP3 inh	Bead autofluor	Anthrax LF prot
COc1ccccc1N1CCN(S(=O)(=O)c2cn(C)c(=O)n(C)c2=O)CC1	-4	0	4	-2	5670	-1
Cn1c(=O)c(NCCO)c2c3c(cccc31)C(=O)c1ccccc1-2	10	6	-490	-9	4675	1
COC(=O)N[C@@H]1C[C@H]2[C@@H]3CC[C@H]4C[C@@H](OC)CC[C@]4(C)[C@H]3CC[C@@]12C	1	1	3	·	3517	-2
Cc1ccc(C(=O)c2no[n+]([O-])c2C(=O)c2ccc(C)cc2)cc1	4	1	3	54*	2529	0
COc1ccc(COC(=O)C2=C(C)NC(=O)NC2c2cccc(OC)c2OC)cc1 (stereo not drawn)	?	2	1	13	3178	10
CC1(C)CC(=O)C(C(C2=C(O)CC(C)(C)CC2=O)c2cccc(O)c2)C(=O)C1 (stereo not drawn)	-4	?	3	10	20599*	-2
CCn1c(Cc2ccccc2)nnc1SCC(=O)Nc1cc(C)on1	3	3	3	13	21460*	-4
O=[N+]([O-])c1ccc(NS(=O)(=O)c2ccc(Cl)c(Cl)c2)cc1	7	0	·	·	5873	1
O=C1C2CCCCN2C(=O)N1CCCCN1CCN(c2ccccc2Oc2ccccc2)CC1 (stereo not drawn)	?	3	-25	13	3977	-9
COc1ccc2sc(-c3ccc(SC)cc3)c(-c3ccc(O)cc3)c2c1	-5	0	-2	·	2930	-7
Cc1ccc([N+](=O)[O-])cc1NC(=O)CCCOc1ccccc1	-1	0	0	1	16846*	-3
CC(C)CN1C(=O)/C(=C(/C#N)C(=O)NC2CCCCC2)c2ccccc21	-4	0	6	17	4368	-1
CCCc1nc2oc3c(NCC4CCCO4)ncnc3c2c2c1COC(C)(C)C2 (stereo not drawn)	0	1	7	-6	22258*	1
Cc1ccc(S(=O)(=O)N2CCN(S(=O)(=O)c3ccccc3)C2)cc1	4	3	0	23	21096*	-5
O=C(O)C1C2C=CC(C2)C1C(=O)NCc1ccco1 (stereo not drawn)	1	0	0	36	4479	1
O=C(CCN1C(=O)COc2ccccc21)NCCCN1CCc2ccccc2C1	-15	-11	1	11	18721*	-4
CN1CCC(N2CCN(C3CN(C4CCCC4)S(=O)(=O)C3)CC2)CC1 (stereo not drawn)	-8	0	·	·	5900	-13
COc1ccc(-c2oc3ccc(-c4cc(OC)c(OC)c(OC)c4)cc3c2C#Cc2ccccn2)cc1	-2	1	-6	·	3588	5
CCOC(=O)C1CCCN(S(=O)(=O)c2ccccc2)C1 (stereo not drawn)	6	2	-4	28	22239*	-1
CC(C)c1c(O)nc(SCCC(=O)O)[nH]c1=O	3	-1	8	19	10568	3
COc1ccc(S(=O)(=O)NC(=O)C2(C)CCN2C(=O)C2(c3ccc(Cl)cc3)CCC2)cc1 (stereo not drawn)	-9	0	·	·	2919	-5
Cc1cccc(C)c1NC(=O)CNC(=O)CNC(=O)c1ccc2ccccc2c1	1	0	-2	·	2766	3
CCOC1(C(F)(F)F)NC(=O)N(Cc2ccc(OC)cc2)C1=O (stereo not drawn)	0	0	3	19	19545*	-8
CC1=C(C(=O)Nc2ccc(Cl)cc2)C(c2cccs2)n2nnnc2N1 (stereo not drawn)	-3	?	5	19	23559*	-2
CCS(=O)(=O)N1Cc2ccccc2CC1C(=O)Nc1ccc(C)cc1 (stereo not drawn)	-1	1	2	-28	22120*	0
SMILES	BoNT F protease	BoNT-A LC inh2	MazF activator	DUSP3 inh	Bead autofluor	Anthrax LF prot
COC(=O)c1nn(-c2ccc(Oc3ccccc3)cc2)c(=O)cc1O	-14	-2	-3	29	3287	1
COC(=O)/C=c1/s/c(=C(\C#N)C(=O)NCc2ccco2)n(-c2ccc(C)cc2)c1=O	?	2	65*	16	4801	-1
O=C(Nc1c(-c2ccccc2)nc2ccccn12)c1ccccc1F	4	0	5	2	3517	-1
COc1ccc(NC(C)=O)cc1NC(=O)CSc1nnc(-c2ccncc2)n1C	1	?	1	-19	21036*	-5
CSC(=NC#N)N1CCN(c2ccccc2)CC1	-4	?	9	4	20884*	1
CC1(C)CC(=O)C2=C(C1)OC1=C(C(=O)CC(C)(C)C1)C2c1ccccc1Cl	-1	-1	14	·	4142	3
CCN(CC)C(=O)C1CCCN(C/C=C/c2ccccc2)C1 (stereo not drawn)	-6	-6	-15	-5	25287*	-2
O=C(Nc1ccccc1)C1CC(=O)N(Cc2ccccc2)C1 (stereo not drawn)	-5	1	8	10	5762	-4
CC(=O)Nc1ccc(NC(=O)C(C)OC(=O)CN2C(=O)C3CCCCC3C2=O)cc1 (stereo not drawn)	7	4	0	·	4512	4
Cc1cc(C)nc(N2CCC(C(=O)NCCc3ccc(F)cc3)CC2)n1	-9	?	-2	21	26052*	0
CCCCN1C2=NCCCN2c2ccccc21	-9	-1	6	38	10731	-3
O=C(CCN1C(=O)/C(=C/C=C/c2ccccc2)SC1=S)Nc1nc2ccccc2s1	20	56*	-23	-6	2563	28
CCCCCCCN1C2=NCCCN2c2ccccc21	-3	0	926*	19	4584	0
CCCc1cc(C(=O)OC)c(NC(=O)OCC)s1	11	?	-11	-4	18061*	-12
Cc1nc(NC(=O)CSc2nnc(C3CC3)n2N)c(Cl)cc1Cl	-7	0	0	·	3759	2
O=c1oc2ccccc2cc1-c1nc2c(s1)CCc1ccccc1-2	18	64*	-16	-5	3123	27
COc1ccc(NC(=O)/C(C#N)=C/c2cc(C)n(-c3ccc(N4CCOCC4)c([N+](=O)[O-])c3)c2C)cc1	-6	-1	-12	-15	7955	-4
Cc1ccc(NS(=O)(=O)c2cccc(C(=O)O)c2)c(C)c1	0	1	-3	17	7495	3
CCOC(=O)c1ccc(S(=O)(=O)N2CCN(CC3CC=CCC3)CC2)cc1 (stereo not drawn)	7	?	-1	15	17091*	-8
Cc1cc(/C=C2\C(=O)NC(=O)N(c3ccc(Br)cc3)C2=O)c(C)n1-c1cc(C(=O)O)cc(C(=O)O)c1	5	-3	-62	31	3824	5
NS(=O)(=O)c1ccc(CCNC(=O)COC(=O)Cc2ccc(Cl)cc2)cc1	-6	0	2	·	3750	6
COc1ccc(-c2nc(N)nc(C(F)(F)F)c2-c2csc(C)n2)c(O)c1	-3	0	7	-4	3894	-6
O=C(CNS(=O)(=O)c1ccc(Br)cc1)N1CCN(c2ccc(F)cc2)CC1	?	0	-1	9	4152	-1
